Bioassay records from PubChem.
Hits are enriched below; roughly 2.9% of the tested compounds scored in any of these assays.
ADAM17 inh = inhibits human ADAM17 | inhibition, % at 6.95 µM | 370,000 compounds, 0.83% hits | AID 720648 | recombinant ADAM17, EDANS/DABCYL FRET peptide cleavage;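 active = inhibition above the mean of compounds lying between control limits plus 3 SD, set per campaign, cut at about 8.5% in these data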;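 also: 0% = DMSO-only wells as the low control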
proKLK7 act = proKLK7 (human) activation, primary screen; purified proKLK7, EDANS-DABCYL substrate fluorescence; 100% is mature enzyme control, 0% vehicle; activation, % at 7 µM; 370,000 compounds, 0.9% hits; P49862; AID 652039;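 active = activation above the mean of all tested compounds plus 3 SD, computed per campaign excluding outliers beyond control limits, cut at about 13% in these data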
ADAM10 inh = inhibitors of human ADAM10; recombinant ADAM10, EDANS/DABCYL FRET peptide cleavage, 3 h; inhibition, % at 7 µM; 370,000 compounds, 0.62% hits; AID 720582;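 active = inhibition above a per-campaign cutoff equal to the mean of compounds falling between control-based bounds plus 3 SD, cut at about 20% in these data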;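 also: 0% = DMSO wells while the 100% control is not disclosed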
PLCb3 inh = inhibitors of human phospholipase C beta3 | Purified PLC-beta3, fluorogenic substrate, fluorescence | 370,000 compounds, 0.18% hits | inhibition, % at 12.2 µM | Q01970 | AID 720704; in the data active = inhibition above about 11%;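 also: 0% = median of compound wells on plate and 100% = full blocker control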
PLCg1 inh = blocks human PLC-gamma1 enzyme activity; inhibition, % at 12.2 µM; purified PLC-gamma1, fluorogenic substrate, fluorescence; 370,000 compounds, 0.84% hits; P19174; in the data active = inhibition above about 9.5%
Target sequence (P19174 whole entry, looked up): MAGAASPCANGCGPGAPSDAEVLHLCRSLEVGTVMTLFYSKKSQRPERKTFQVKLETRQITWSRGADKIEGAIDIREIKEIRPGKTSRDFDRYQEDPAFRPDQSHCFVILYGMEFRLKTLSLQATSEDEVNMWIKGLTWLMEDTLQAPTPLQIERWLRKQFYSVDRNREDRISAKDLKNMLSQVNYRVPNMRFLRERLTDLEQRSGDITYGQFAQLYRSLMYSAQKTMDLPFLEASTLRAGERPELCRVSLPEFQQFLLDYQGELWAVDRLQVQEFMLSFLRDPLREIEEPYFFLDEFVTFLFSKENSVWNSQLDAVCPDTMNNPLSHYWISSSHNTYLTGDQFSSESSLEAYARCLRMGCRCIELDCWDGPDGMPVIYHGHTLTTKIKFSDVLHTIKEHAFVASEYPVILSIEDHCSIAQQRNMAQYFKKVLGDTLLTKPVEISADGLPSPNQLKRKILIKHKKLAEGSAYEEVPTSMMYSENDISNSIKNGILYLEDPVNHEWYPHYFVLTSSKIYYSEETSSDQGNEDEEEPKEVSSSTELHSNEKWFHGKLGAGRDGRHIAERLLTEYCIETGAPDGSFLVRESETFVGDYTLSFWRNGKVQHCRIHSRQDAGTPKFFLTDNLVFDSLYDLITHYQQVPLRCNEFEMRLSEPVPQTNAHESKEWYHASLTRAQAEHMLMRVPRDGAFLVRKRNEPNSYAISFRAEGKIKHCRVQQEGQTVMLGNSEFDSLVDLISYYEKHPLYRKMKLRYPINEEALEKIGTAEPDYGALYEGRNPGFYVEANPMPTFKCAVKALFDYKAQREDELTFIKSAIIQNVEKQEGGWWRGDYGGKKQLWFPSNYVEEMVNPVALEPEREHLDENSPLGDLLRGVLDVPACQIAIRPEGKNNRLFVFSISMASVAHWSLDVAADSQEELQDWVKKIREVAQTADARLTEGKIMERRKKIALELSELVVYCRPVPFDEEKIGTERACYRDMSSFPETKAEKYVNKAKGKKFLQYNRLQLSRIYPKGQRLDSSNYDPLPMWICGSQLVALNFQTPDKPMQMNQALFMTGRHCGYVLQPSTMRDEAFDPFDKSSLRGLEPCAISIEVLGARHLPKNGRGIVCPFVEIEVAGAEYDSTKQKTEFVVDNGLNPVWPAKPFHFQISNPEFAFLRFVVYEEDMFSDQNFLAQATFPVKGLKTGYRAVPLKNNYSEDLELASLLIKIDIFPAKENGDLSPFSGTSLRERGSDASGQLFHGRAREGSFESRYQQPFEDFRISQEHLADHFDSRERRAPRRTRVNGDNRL
ADAM10 confirm = confirmation of inhibitors of human ADAM10. shares compounds with ADAM10 inh. ADAM10 QFRET peptide cleavage, EDANS fluorescence. inhibition, % at 6.95 µM. 2,100 compounds, 1% hits;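 active = inhibition above about 20% chosen separately for each screening run, limit read from the data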;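 also: 0% = DMSO wells and 100% = marimastat wells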
ADAM17 ctr = inhibits human ADAM17 in ADAM10 exosite counter-screen; shares compounds with ADAM10 inh; ADAM17 QFRET peptide cleavage, EDANS fluorescence; inhibition, % at 6.95 µM; 2,100 compounds, 0.5% hits;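 active = mean triplicate inhibition above the solvent-only control wells' mean plus 3 SD, cut at about 12% in these data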;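 also: 0% = DMSO wells and 100% = marimastat wells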
Starred values were filed as active, the others as inactive; i = inactive; . = not tested or not shown.

SMILES	ADAM17 inh	proKLK7 act	ADAM10 inh	PLCb3 inh	PLCg1 inh	ADAM10 confirm	ADAM17 ctr
COc1ccc(S(=O)(=O)Nc2cc(C(C)C)c(O)cc2C)cc1	-5	0	-5	-1	1	.	.
COc1cccc(NC(=O)/C=C/c2ccco2)c1	2	-1	7	-6	3	.	.
Cc1cc(C)n(CC(O)Cn2c3ccc(Br)cc3c3cc(Br)ccc32)c(=O)n1 (stereo not given)	8	0	20*	1	2	6	2
O=C(CCN1C(=O)c2ccccc2C1=O)C1=NN[C@@H]2C(=O)N(c3cccc(F)c3)C(=O)[C@H]12	1	0	15	7	4	.	.
Cc1ccc(C)c(NC(=O)CSc2c(C)n[nH]c2C)c1	-2	0	3	2	0	.	.
CCCC(C)(C)NC(=O)CCCCC(=O)NC(C)(C)CCC	-4	0	-4	1	1	.	.
c1ccc2c(c1)CSc1ccccc1N2	8	0	21*	4	5	2	1
COc1ccccc1C1=NC(c2ccc(C)cc2)N=C1C (stereo not given)	6	1	95*	3	6	0	0
COc1ccc(OCc2cc(C(=O)N3CCCN(C(C)=O)CC3)no2)c(Cl)c1	0	1	7	-6	4	.	.
CCO[C@@H]1OC(C(=O)NCc2nc3ccccc3[nH]2)=C[C@H](c2csc3ccccc23)[C@H]1CCCO	3	0	20*	0	-1	4	2
O=C(COC(=O)CCSc1ccccc1Cl)Nc1ccc(F)cc1F	7	0	23*	3	2	2	1
Cc1ccc(/C=C/C(=O)Nc2ccc(S(=O)(=O)Nc3onc(C)c3C)cc2)cc1	1	0	21*	-1	9	-1	0
COc1ccccc1OC(C)C(=O)Nc1nc(-c2ccc(S(=O)(=O)N3CCOCC3)cc2)cs1 (stereo not given)	7	0	21*	-21	-16	9	3
C=CCOC(=O)c1cn(CC)c2nc(C)ccc2c1=O	-2	0	0	-4	-1	.	.
CC(C)CC(NS(=O)(=O)OCC(Cl)(Cl)Cl)c1ccccc1 (stereo not given)	4	-1	20*	4	-2	6	2
Oc1cccc(Nc2c3ccccc3nc3ccccc23)c1	-471	2	i	-262	-208	.	.
O=S(=O)(NC1CCCCC1NS(=O)(=O)c1ccc(F)cc1)c1ccc(F)cc1 (stereo not given)	2	0	20*	2	7	1	1
COc1ccc(NS(=O)(=O)c2cccc(C(=O)NCC(c3cccs3)N3CCOCC3)c2)cc1 (stereo not given)	0	1	-2	3	1	.	.
Cc1noc(C)c1S(=O)(=O)Nc1ccc2c(c1)C(=O)N([C@H](C)CO)C[C@H](C)[C@@H](CN(C)C(=O)Nc1ccccc1)O2	-3	1	-14	-1	-1	.	.
CN(C)S(=O)(=O)c1cccc(NC(=O)COC(=O)CCSc2ccc(Cl)cc2)c1	8	0	21*	1	3	3	1
O=C(NCc1cccnc1)C1CC(c2cccc(Br)c2)=NO1 (stereo not given)	-3	0	-2	0	2	.	.
CCN(CC)S(=O)(=O)c1ccc2[nH]c(=O)cc(C(=O)Nc3ccc(C)c(S(=O)(=O)N(CC)CC)c3)c2c1	5	0	12	-2	4	.	.
Nc1nc(-c2ccc(Cl)cc2)c(S(=O)(=O)c2ccccc2)s1	8	0	20*	-1	1	0	0
Clc1ccc(C2=CSC3=NCCN23)c(Cl)c1	-3	-1	-3	-9	0	.	.
CC(Nc1ccc(Cl)cc1)c1cc(Cl)ccc1O (stereo not given)	8	0	23*	3	7	3	1
SMILES	ADAM17 inh	proKLK7 act	ADAM10 inh	PLCb3 inh	PLCg1 inh	ADAM10 confirm	ADAM17 ctr
CC(C)(C)c1ccc(OCCC(=O)Nc2cccc(S(=O)(=O)N3CCCCC3)c2)cc1	5	-1	24*	4	0	10	3
COC(=O)c1cc(NC(=O)CN(c2ccc(OC)cc2)S(=O)(=O)c2ccc(F)cc2)ccc1Cl	9	0	22*	1	-2	10	2
O=C(O)c1cccc(NC(=S)N/N=C/c2ccccc2OCc2ccc(Br)cc2)c1	-1	0	23*	-18	-8	3	1
CCOC(=O)c1nn(-c2ccc(F)cc2)cc1O	0	-4	-9	-15	-5	.	.
CCO[C@H]1OC(C(=O)N2CCN(Cc3ccc4c(c3)OCO4)CC2)=C[C@@H](c2cn(C(C)=O)c3ccccc23)[C@@H]1CCCO	2	1	15	-4	-3	.	.
OC(c1ccc(F)c(F)c1)c1nc(-c2ccc(Cl)cc2)cs1 (stereo not given)	7	0	20*	-3	0	4	1
COC(=O)C1=C(C)N(C)C(C)=C(C(=O)OC)C1c1ccc(C(=O)OC)cc1	-2	0	5	-4	-3	.	.
CC(C)CC(COCc1ccc(C(F)(F)F)cc1)N1CCN(C(=O)c2ccc(C(F)(F)F)cc2)CCC1=O (stereo not given)	7	0	27*	2	4	0	1
CCCC(=O)NC1CCc2cc(OC)c(OC)c(OC)c2-c2ccc(OC)c(=O)cc21 (stereo not given)	7	0	-5	-3	0	.	.
CCOC1=C2[C@@H](CN(S(=O)(=O)c3ccc(C)cc3)[C@H]2c2cccc3ccccc23)[C@H]2C(=O)N(c3ccccc3)C(=O)[C@H]2C1	6	1	21*	0	0	10	3
CSc1ccc(OC2CCCCC2NS(=O)(=O)c2ccc(Cl)cc2)cc1 (stereo not given)	7	0	28*	-1	0	9	3
O=S(=O)(c1ccccc1Cl)N1CCCC1c1nc(-c2ccccc2Cl)no1 (stereo not given)	-2	1	-7	-4	-2	.	.
Cc1cc(N2CCCC2)ccc1/C=C1\NC(=S)N(C)C1=O	4	0	25*	-34	-28	2	0
CCOC(=O)N1CCN(CCC(=O)Nc2ccc(OC)cc2)CC1	-1	0	71*	-1	-1	1	0
O=C(NC1=N[C@@]2(C=C3CCCCC3n3c(=O)n(-c4ccccc4)c(=O)n32)[C@H](Cc2ccccc2)N1Cc1ccccc1)c1ccccc1 (stereo not given in full)	9.7*	0	20*	-42	-35	9	6
Cc1onc(-c2ccccc2Cl)c1C(=O)Nc1nnc(Cc2ccc(Cl)cc2)s1	8	-1	23*	-5	0	5	1
Nc1ccccc1C=C1Cc2ccccc2C1=O	-7	0	-15	-31	-18	.	.
COc1cc(S(=O)(=O)N2CCOCC2)ccc1NC(=O)COC(=O)CC12CC3CC(CC(C3)C1)C2	8	0	29*	1	0	2	1
COc1cccc(CNC(=O)[C@@H]2CCCN2C(=O)[C@@H]2CCCN2C(=O)c2c(F)cccc2F)c1	-7	1	-14	3	2	.	.
